# Assay outcomes (PubChem BioAssay)
# TRHR enhancer – allosteric enhancers of human TRH receptor; P34981; TRHR cells, fluo-8 calcium fluorescence, EC20 TRH enhancement; enhancement, % at 2 µM; hit rate 0.66% among 360,000; in the data active = enhancement above about 30%
#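 Enhancer read-out: after compound pinning and an initial kinetic agonist-mode read, an EC20 of TRH (10 nM final) was injected and fluo-8 calcium signal (Ex 480/Em 530) followed at 1 s/cycle for 100 cycles in TRHR-expressing cells.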
# D1 PAM – enhances dopamine response at the human D1 receptor; P21728; HEK293 TREx D1 cells, calcium flux, dopamine EC20 potentiation; potentiation, % at 10 µM; hit rate 0.036% among 360,000; AID 504651; in the data active = potentiation above about 30%
# Target sequence (P21728 whole entry, looked up): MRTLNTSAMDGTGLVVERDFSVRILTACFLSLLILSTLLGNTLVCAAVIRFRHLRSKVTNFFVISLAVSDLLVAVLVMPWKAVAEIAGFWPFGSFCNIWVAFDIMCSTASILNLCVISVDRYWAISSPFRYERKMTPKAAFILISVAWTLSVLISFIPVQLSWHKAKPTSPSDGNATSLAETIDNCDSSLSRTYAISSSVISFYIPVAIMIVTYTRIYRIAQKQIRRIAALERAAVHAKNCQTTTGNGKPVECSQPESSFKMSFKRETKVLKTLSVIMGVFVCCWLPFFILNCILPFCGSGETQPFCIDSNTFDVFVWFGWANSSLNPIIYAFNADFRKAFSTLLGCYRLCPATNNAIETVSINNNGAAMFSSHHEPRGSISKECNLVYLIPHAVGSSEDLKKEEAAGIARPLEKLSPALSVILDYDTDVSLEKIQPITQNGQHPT
# D1 antag – blocks dopamine activation of the human D1 receptor; P21728; HEK293 TREx D1 cells, calcium flux, dopamine EC80; active compounds read low; activity change, negative = inhibition, % at 10 µM; hit rate 3.2% among 360,000; AID 504652; in the data active = activity change below about -30%
#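 Calcium flux readout: force-coupled, inducible Hek293 Trex D1 line, cells induced overnight at 30 C with tetracycline, dye-loaded 30–90 min at RT. Antagonism scored against EC80 dopamine challenge given 180 s after compound.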
# D1 agonist – agonists of human D1 dopamine receptor | activation, % at 2 µM | hit rate 1% among 360,000 | HEK293 T-REx D1 cells, calcium flux, agonist mode | AID 504660
#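 Tetracycline-induced HEK293 TREx D1 cells, force-coupled to calcium signalling, were dye-loaded with a no-wash calcium kit. Compound was pin-added after a 10 s baseline. Fluorescence was read kinetically at 1 cycle/s for 180 s, with calcium rises flagged as agonism.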
# TRHR ag – TRH receptor (human) agonism; TRHR cells, calcium flux fluo-8, FDSS agonist mode; activation, % at 2 µM; hit rate 0.18% among 360,000; P34981
#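 In this calcium-flux screen, cells bearing human TRHR are dye-loaded with fluo-8, baselined for 10 cycles, then exposed to library compounds; positive kinetic calcium responses during the agonist phase mark hits, with TRH as control.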
# Hits are given with their value; – = inactive; · = no result given; ! = not active in a repeat. Only some compounds are listed: those with a hit (about 4.7% of all), similar ones and a draw of the others. Cut-off read from the data, not from the text of the source, unless noted: active = activation above about 30%; inactive = the rest.
SMILES,TRHR enhancer,D1 PAM,D1 antag,D1 agonist,TRHR ag
CCOc1ccccc1CNCc1c(C(=O)O)c(C)n(Cc2ccc(Cl)cc2)c1C,–,–,-67,–,–
CN(Cc1ccccc1)C(=O)c1nc2ccccn2c1CNCCn1cccn1,34,–,–,–,–
CCCCCn1cc2c(c1-c1ccc(Cl)cc1)c(=O)n(C)c(=O)n2C,–,–,–,–,–
Cc1ccccc1NC(=O)Cc1nc(COC(=O)CCNS(=O)(=O)c2ccccc2)cs1,–,–,–,–,–
O=C(OCc1nc2ccccc2s1)C1CCN(S(=O)(=O)c2cccs2)CC1,–,–,–,–,–
C/C(=N\NC(N)=S)C1=CCC2C3CC[C@H]4CC(O)CC[C@]4(C)C3CC[C@]12C (stereo partly specified),–,–,–,–,–
CC1=C(C(=O)Nc2ccccc2)C(c2ccc(C)o2)n2ncnc2N1 (stereo unspecified),–,–,-60,–,–
COc1cc(Nc2c3c(nc4ccccc24)CCC3)cc(OC)c1OC,–,–,–,–,–
CN(Cc1ccc(OCC(O)CN(C)Cc2ccccc2)cc1)Cc1nccn1C (stereo unspecified),–,–,–,–,–
COc1ccccc1N1CCN(CCCCCCOc2ccc(F)cc2)CC1,–,–,-45,–,–
N/C(Cc1ccc(Cl)cc1)=N\OC(=O)c1ccccc1,–,–,–,–,–
COc1ccc(NC(=O)CCn2c(=O)c3cccn3c3cccnc32)c(OC)c1,–,–,–,–,–
COCCN(CC(=O)NCC1CCCO1)C(=O)CCC(=O)Nc1cc(C)ccn1 (stereo unspecified),–,–,-37,–,–
CCc1cccc(CC)c1NC(=O)Cn1nnc2sc3c(c2c1=O)CCCC3,–,–,–,–,–
Cc1ccc2c(c1)N(CC(=O)NC1CCCC1)C(=O)c1cccnc1O2,–,–,–,–,–
Cc1cccc(C)c1N(CC(O)Cn1c2ccccc2c2ccccc21)S(C)(=O)=O (stereo unspecified),–,–,-36.1,–,–
CCC(C)Sc1ccc([C@H]2N[C@@](Cc3ccccc3)(C(=O)OC)[C@H]3C(=O)N(CC)C(=O)[C@@H]23)cc1OC (stereo partly specified),–,–,–,–,–
CCOC(=O)c1c(-c2ccccc2)oc2ccc(OCC(O)CNCCN(C)C)cc12 (stereo unspecified),–,–,-48.4,45.0,–
COc1ccc(CCN2C(=O)c3[nH]nc(-c4ccccc4O)c3C2c2ccc(OC)c(OC)c2)cc1 (stereo unspecified),30.8,–,–,–,–
N#CCCN(C(=O)COC(=O)c1ccc(CNS(=O)(=O)c2ccc(F)c(Cl)c2)cc1)c1ccc(F)cc1,–,–,-32.8,–,–
CCOc1ccc(CCNC(=O)CCn2c(=O)c3cccn3c3cccnc32)cc1,–,–,–,–,–
C[C@@H](C(=O)Nc1ccc2c(c1)OCCO2)n1nnc2ccccc2c1=O,–,–,–,–,–
CCCCNC(=O)Nc1nc2ccccc2s1,–,–,–,–,–
Cc1ccn(-c2n[nH]c(C)c2[N+](=O)[O-])n1,–,–,–,–,–
Cc1c(C)n(C)c2ccc(C(=O)NCCc3ccc(Cl)cc3)cc12,–,–,-59,–,–
SMILES,TRHR enhancer,D1 PAM,D1 antag,D1 agonist,TRHR ag
COc1ccc(C(=O)C(OC(=O)c2ccccc2Cl)c2ccccc2)cc1 (stereo unspecified),–,–,-33,–,–
CCCN1CCN(CCCNC(=O)c2ccc(CS(=O)c3ccc(OC)cc3)o2)CC1 (stereo unspecified),–,–,–,–,–
Cc1ccc(C(=O)Nc2ccc3oc(-c4cccnc4)nc3c2)c(Cl)c1,–,–,–,–,–
COc1cccc(-c2nnc(NC(=O)c3cccc(F)c3)o2)c1,33,–,–,–,–
COc1ccc(NCc2cc3cc4c(cc3n(CC(=O)Nc3ccc(C)cc3)c2=O)OCO4)cc1,–,–,–,57.4,–
CC(=O)c1ccc(OCC(=O)c2cc(C)n(-c3ccc4c(c3)OCO4)c2C)cc1,–,–,-44.4,–,–
Cc1ccc(S(=O)(=O)N2CCN(Cc3ccccn3)CC2)cc1,–,–,–,–,–
COc1ccc(COC(=O)c2cccc(S(=O)(=O)N3CCCC3)c2)cc1F,–,–,–,–,–
COc1ccc(-c2nnc(SCc3ccccc3F)o2)cc1,–,–,–,–,–
COc1cccc(CC2(CO)CCCN(Cc3c(C)cc(C)cc3-n3cccn3)C2)c1 (stereo unspecified),–,–,-36,–,–
COc1ccc(OCc2cc(C(=O)N3CCCCCC3)no2)c(Cl)c1,–,–,–,–,–
Cc1c(-c2nc3ccccc3[nH]2)cnn1C,–,–,-30.2,–,–
COc1ccc(N2CCN(C(c3ccccc3)c3nnc(-c4ccccc4Cl)o3)CC2)cc1 (stereo unspecified),–,–,–,–,–
O=C(Nc1ccc(SC(F)F)cc1)c1ccc(F)cc1,–,–,-37,–,–
Cc1ccc(C)c(OCCC(=O)OCC(=O)Nc2ccc(N3CCOCC3)cc2)c1,–,–,-53,–,–
O=C(Nc1cccc(CNCCc2c[nH]c3ccccc23)c1)c1ccccc1Cl,–,–,-41.3,32.4,–
Cc1ccsc1C(=O)Nc1ccc(OCc2ccccc2)cc1,–,–,–,–,–
CC(C)=C(NC(=O)c1ccccc1)C(=O)Nc1cccc(C)c1,–,–,–,–,–
O=C(NCc1ccccc1)c1nc[nH]c1C(=O)NCc1ccccc1,32.9,–,–,–,–
O=[N+]([O-])c1cc(S(=O)(=O)N2CCCC2)ccc1OCCOc1ccccc1,–,·,–,35,–
Cc1cccc(CCN2CCN=C2Nc2ccccc2)c1,–,–,-40,46,–
CCOc1ccc(Cn2nnc3c(=O)[nH]c(C4CCN(C(=O)c5ccccc5)CC4)nc32)cc1,–,–,–,–,–
O=C(Nc1ccc(Cl)c(Cl)c1)Nc1ccccc1O,–,–,-37,–,–
O=C(COC(=O)c1cnccn1)Nc1ncc(Cl)cc1Cl,–,–,–,–,–
O=C(c1ccc(S(=O)(=O)Nc2cccc(C(F)(F)F)c2)cc1)N1CCOCC1,–,–,–,–,–
SMILES,TRHR enhancer,D1 PAM,D1 antag,D1 agonist,TRHR ag
COc1cc(CC(=O)OCC(=O)N2CC(=O)Nc3ccccc32)cc(OC)c1OC,–,–,-33,–,–
CCN1C(=O)c2cccc3c(S(=O)(=O)NCc4ccccc4)ccc1c23,–,–,–,–,–
COc1ccc([C@]23Cc4cc(OC)c(OC)cc4C(O2)c2c(cc(C)n(Cc4ccccc4)c2=O)O3)cc1,–,–,–,–,–
Cc1cc(C)nc(SCC(=O)N/N=C/c2cccnc2)n1,–,–,–,–,–
O=C(Nc1ccc(Cl)c(Cl)c1)Nc1ccon1,–,–,–,–,–
CC(=O)NC(Cc1ccc(F)cc1)C(=O)NC1CCN(S(=O)(=O)c2ccccc2)CC1 (stereo unspecified),–,–,–,–,–
N#CCC(=O)N1CC2(CC(c3cccc(NC(=O)COc4ccc(Cl)cc4)c3)=NO2)C[C@@H]1C(N)=O (stereo partly specified),–,–,-41,–,–
CCC(CC)C(=O)Nc1cccc(-c2cn3cccnc3n2)c1,–,–,-34,–,–
Cc1ccc(Cn2c(SCc3ccc(C(=O)NC4CCCC4)cc3)nc3ccncc32)cc1,–,–,-37,–,–
C[C@H](NC(=O)c1nc[nH]c1C(=O)N[C@@H](Cc1ccccc1)C(=O)OCc1ccccc1)C(=O)OCc1ccccc1,–,–,-30.9,–,–
O=C1CCC/C1=C/Nc1ccc(Cl)cc1,–,–,–,–,–
O=C(CNC(=O)C1CCCCC1)NNC(=O)c1ccc(Cl)cc1Cl,–,–,–,–,–
COc1ccccc1Cc1nc2ccccc2nc1SCC(=O)NCc1ccc(C)cc1,–,–,–,–,–
